Bioassay records (PubChem)
Pf apPOL inh – Pf-apPOL inhibitors, biochemical, fluorescence; Plasmodium falciparum apicoplast DNA polymerase (apPOL); Recombinant Pf-apPOL, molecular beacon fluorescence, 1.5 h; 210,000 tested, 0.25% active; inhibition, % at 10 µM; AID 1794808, 2022
mHTT-CaM PPI inh – mutant huntingtin-calmodulin interaction inhibitors – biochemical, AlphaScreen, primary screen | P42858 | AlphaScreen His-mHTT/GST-CaM binding, luminescence | inhibition, % at 15 µM | 190,000 tested, 3.6% active | AID 1671202, 2021
Of the large screens only hits and unclear results are named; the others gave an inactive call. This is one part of a sample in which hits are shown more often than they occur. Rule as the data show it: active = inhibition above about 50%; inactive = the rest.

Cn1c(COc2ccccc2)nn(C2c3ccccc3Oc3ccccc32)c1=S	mHTT-CaM PPI inh 54 (no result: Pf apPOL inh)
CCC(=O)Nc1nc(-c2ccc(F)cc2)cs1	none
COc1ccc(CNC(=O)c2ccc(N(Cc3ccccc3)S(C)(=O)=O)cc2)cc1	none
CC1(C)N2CC3([N+](=O)[O-])CN1CC([N+](=O)[O-])(C2)C3(C)C	none
CN(CC(=O)NCc1ccc(Cl)cc1)S(=O)(=O)c1ccc2[nH]c3c(c2c1)CCCC3	mHTT-CaM PPI inh 58.0
COc1ccc(Cl)cc1NC(=O)CSc1nc(=O)n2cccc(C)c2n1	none
O=C(O)CSc1nnc(-c2ccc(Cl)cc2)n1-c1ccccc1	none
Cc1ccc(NC(=O)C(=O)NCC2COc3ccccc3O2)cc1 (centres undefined)	none
COc1ccc(OC)c(Nc2ncc3c(n2)CCN(Cc2ccc4c(c2)OCCO4)C3)c1	none
CCCNc1nc(C(Cl)(Cl)Cl)nc2ccccc12	none
O=C(C1CCN(c2ccncc2)CC1)N1CCN(c2cccc(C(F)(F)F)c2)CC1	none
Cc1cc(I)ccc1NC(=O)COc1ccccc1Cl	none
Cc1ccc(C(=O)CC(=O)c2ccccc2C)c(O)c1	none
COC(=O)Oc1ccc2c(=O)c(Oc3ccccc3Cl)coc2c1	mHTT-CaM PPI inh 69
O=C(Nc1nc(-c2nc3ccccc3s2)cs1)c1coc2ccccc2c1=O	none
Cc1cc(-c2onc(C)c2C(=O)ON=C(N)c2cccc(C(F)(F)F)c2)no1	none (no result: mHTT-CaM PPI inh)
O=C(c1cccc(Cl)c1)N1CCC2(CC1)NC(=O)N(Cc1cccc(Cl)c1)C2=O	none
CCN1c2ccccc2NC2N=C(OC)C(c3ccccc3)C21 (centres undefined)	none
Cc1ccn2c(NC(=O)C(C)Cl)c(-c3cccc(F)c3)nc2c1 (centres undefined)	mHTT-CaM PPI inh 69
CN(C(=O)Cc1c[nH]c2ccccc12)C(C(=O)Nc1ccc2c(c1)OCCO2)c1ccccc1 (centres undefined)	none
COc1cc(CN2CCN(c3cccc(C)c3C)CC2)cc(OC)c1OC	none
O=C(CSc1nc2ccccc2o1)Nc1ccccc1[N+](=O)[O-]	mHTT-CaM PPI inh 55
Cc1ccc(S(=O)(=O)N(CC(=O)NCc2ccccn2)Cc2ccc(Cl)c(Cl)c2)cc1	none
CCC(=O)N1CCN(c2nc3c(s2)CC(C(=O)Nc2ccc(Cl)cc2C)CC3)CC1 (centres undefined)	none
Cc1ccc(-c2nc(C)c(C(=O)N3CCCC3)s2)cc1	none
Nc1ccc2cc3ccc(N)cc3nc2c1	mHTT-CaM PPI inh 55 (no result: Pf apPOL inh)
O=[N+]([O-])c1ccc(N2CCCCCC2)nc1	Pf apPOL inh 99
COc1ccccc1CN1CCc2nc(N3CCN(c4ccccc4)CC3)ncc2C1	none
c1cc(-c2noc(C3CCCCN3)n2)ccn1 (centres undefined)	none
Cc1n[nH]c(C)c1S(=O)(=O)N1CCc2c(c(-c3nc(-c4ccccc4)no3)nn2C)C1	mHTT-CaM PPI inh 52.6
CC1=C(C(=O)Nc2cccc(C(F)(F)F)c2)C2(CCCCC2)OC1=O	none
O=C(c1ccc(F)cc1F)N1CCC(n2nc(-c3ccsc3)ccc2=O)CC1	mHTT-CaM PPI inh 100.0
COc1ccc(Oc2cncnc2-c2ccc(OCc3ccccc3)cc2O)cc1	none
O=[N+]([O-])c1ccccc1CNc1ccc(F)c(F)c1	none
O=C(Nc1ccccc1Br)N1CC2CCCN2c2ccccc21 (centres undefined)	mHTT-CaM PPI inh 74
Cc1ccc(Cl)cc1N1CCN(CC(O)c2ccc3c(c2)CCN3)CC1 (centres undefined)	mHTT-CaM PPI inh 71
Cc1cccn2c(=O)c3cc(C(=O)NCc4ccco4)c(=N)n(CCc4ccccc4)c3nc12	mHTT-CaM PPI inh 50
O=C1CC(c2ccccc2)CC2=C1C(c1ccc(Cl)c([N+](=O)[O-])c1)Nc1ccccc1N2 (centres undefined)	mHTT-CaM PPI inh 84
Cc1ccc(NC(=O)C(=O)NC(C)Cc2ccco2)cc1F (centres undefined)	none
COC(=O)c1ccc(CN2CCN(Cc3nc4ccccc4n3Cc3ccccc3)CC2)o1	none
Cc1ccc(OCC(=O)Nc2ccc(C(N)=O)cc2)cc1C	none
CS(=O)(=O)C1=C(O)C(=O)N(c2ccccc2)C1c1ccc(Cl)cc1 (centres undefined)	none
Cc1ccc(Br)cc1N1CCC(C(=O)NC(C)c2ccccc2)C1=O (centres undefined)	none
O=C(c1ccc(Cl)c(Cl)c1)N1CCOC(COc2cccnc2)C1 (centres undefined)	none
COc1ccccc1N1CCN(C(=O)C2CC2)CC1	none
